Screening results: PubChem, National Center for Advancing Translational Sciences (NCATS)
Sampled rows, rich in hits. Any-hit rate of the full collection: about 17%.
ClpP mod = qHTS Assay for Activators of ClpP; ATP-dependent Clp protease proteolytic subunit (Bacillus subtilis (strain 168)), P80244; purified B. subtilis ClpP, FRET peptide cleavage, 20 min; Potency, µM (doses to about 57.5 µM), without a hit: top-dose activity change, negative = active; 340,000 tested, 1.9% active; AID 651965, 2013; active means well fitted falling curve with a large enough effect; inconclusive means small, poorly fitted or top-dose-only effect; inactive means no such curve, though single readings can be large or run the other way; further: the source files actives as falling curves though it sought activators and does not explain the sign; nearly all actives have a fitted effect of over 65% in size
Target sequence (P80244 whole entry, looked up): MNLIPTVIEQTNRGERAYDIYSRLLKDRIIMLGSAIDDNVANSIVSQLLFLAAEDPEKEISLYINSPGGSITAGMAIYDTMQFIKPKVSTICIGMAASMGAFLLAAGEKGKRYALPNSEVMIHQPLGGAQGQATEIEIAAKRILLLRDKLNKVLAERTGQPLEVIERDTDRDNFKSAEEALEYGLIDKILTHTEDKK
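Buffer: 100 mM Tris/HCl pH8, 100 mM KCl, 0.05% low protease BSA, 2.5% glycerol, 0.01% Tween-20. ClpP 10 microg/mL final; 20 min RT; delta FRET normalized to ADEP and DMSO controls.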
DT40 TDP1 CPT = DT40-hTDP1 cell growth loss with CPT. chicken DT40 Tdp1-/-;hTDP1 cells + 20 nM CPT, ATP luminescence, 48 h. Potency, µM (doses to about 46.2 µM), without a hit: at the highest dose activity change, negative = growth inhibition, hits mostly inhibitors. 420,000 tested, 12% active. AID 686979; further: on the % scale 0 is the no-effect control and ±100 the full control effect; nearly all actives have a fitted effect of over 55% in size
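Cell growth measured by CellTiter-Glo luminescence after a minimum 48 h, 37 C compound exposure with 20 nM CPT in Tdp1-knockout DT40 cells stably expressing hTDP1, seeded 400/well; qHTS titration format.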
DT40 TDP1 no CPT = qHTS for Inhibitors of human tyrosyl-DNA phosphodiesterase 1 (TDP1): qHTS in cells in absence of CPT; DT40 Tdp1-/- hTDP1 cells, no CPT, ATP luminescence, 48 h; Potency, µM (highest dose often 46.2 µM), for the others: at the highest dose activity change, negative = growth inhibition, hits mostly inhibitors; 420,000 tested, 15% active; AID 686978, 2013; further: on the % scale 0 is the no-effect control and ±100 the full control effect; nearly all actives have a fitted effect of over 55% in size
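Compound effects on proliferation are scored in DT40 Tdp1-/-;hTDP1 cells in the absence of CPT. ATP levels (CellTiter-Glo luminescence) are recorded after a ≥48 hr, 37 °C incubation.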
TDP1 block = TDP1 (human) enzyme inhibition | Potency, µM (series often up to 130 µM), without a hit: top-dose activity change, negative = inhibition, usual class: inhibitors | 350,000 tested, 0.28% active | recombinant TDP1, AlphaScreen DNA substrate cleavage; further: on the % scale 0 is the no-effect control and ±100 the full control effect; nearly all actives have a fitted effect of over 40% in size
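Compounds were preincubated with Tdp1 (1 nM final) for 15 min at room temperature before substrate (15 nM final) started a 5 min reaction; beads (10 ug/ml final) were then added for 10 min before AlphaScreen detection.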
Numbers without * were called inactive; u = inconclusive; x = no result shown; [ ] = another dose, or the depositor's remark. Unless noted, the call rests on the fitted dose curve; in most records, active means well fitted curve in the direction sought with a large enough effect; inconclusive means small, poorly fitted or top-dose-only effect, or another doubt; inactive means no such curve, though single readings can be large; an effect the other way counts as inactive or inconclusive. Potency means the concentration at half of the fitted maximal effect.

SMILES	ClpP mod	DT40 TDP1 CPT	DT40 TDP1 no CPT	TDP1 block
O=C(CNc1ccc2ccccc2c1)N/N=C/c1ccncc1	0.0%	-5.7%	1.4%	x
COc1cccc(CNC(=O)CSc2nc(=O)n(Cc3ccncc3)c3c2CCC3)c1	12.6µM*	-4.9%	-1.2%	x
CCC(=O)NC(c1cccc([N+](=O)[O-])c1)c1c(OC(C)=O)ccc2ccccc12 (stereo unspecified)	28.2µM*	u	u	-5.2%
Cc1cccc(C(=O)N[C@H](C(=O)OCC(=O)NC(=O)c2cccn2C)C(C)C)c1	x	-4.1%	u	5.4%
C[C@@]12CCC=C[C@H]1[C@H](c1ccc3ccccc3c1Br)N(Cc1ccccc1)C2=O	-5.3%	u	18.4µM*	5.0%
CCn1nc(C)cc1C(=O)NCCN1Cc2ccccc2OC(c2ccccc2F)C1 (stereo unspecified)	x	u	16.4µM*	x
CCCN1CCN(CC(O)COC(c2ccc(OC)cc2)c2ccc(OC)cc2)CC1 (stereo unspecified)	3.5%	-15.7%	-15.1%	x
COc1ccccc1C(C)NCC(=O)NC(=O)NCc1ccco1 (stereo unspecified)	-22.9%	-7.8%	-21.3%	x
CCc1nnc(NC(=O)CCC(=O)N2CCC(Cc3ccccc3)CC2)s1	-0.4%	u	u	5.4%
O=[N+]([O-])c1cccc(-c2csc(N/N=C/c3cccc(O)c3)n2)c1	x	u	20.6µM*	6.1%
CC(=O)Nc1cccc(-c2ccnc3c2CC(C(=O)Nc2ccccc2)O3)c1 (stereo unspecified)	-18.7%	u	u	x
CC(=O)c1ccc(OCCNS(=O)(=O)c2ccc(-n3cnnn3)c(C)c2)cc1	-2.1%	13µM*	u	-2.6%
COc1ccccc1C1=NN(C(=O)c2ccccc2)C(c2ccc(Br)cc2)C1 (stereo unspecified)	-11.7%	-6.2%	-10.2%	x
CCOc1ccccc1N1CCN(C(=O)c2ccc3[nH]c4c(c3c2)CCCC4)CC1	-8.4%	20.6µM*	u	5.7%
O=C(COc1ccccc1)NCC(c1cccs1)S(=O)(=O)c1ccc(Cl)cc1 (stereo unspecified)	0.1%	u	23.1µM*	x
Cc1ccccc1N(CC(=O)N/N=C/c1ccccc1Cl)C(=O)c1ccccc1	-0.2%	-15.5%	-23.1%	3.0%
Cc1cc(/C=c2/sc3nc4ccccc4n3c2=O)c(C)n1-c1ccccn1	-1.5%	u	18.4µM*	5.1%
Cc1ccc(NC(=O)COC(=O)CN2CCCCCC2=O)cc1C	-1.3%	-22.0%	2.3%	1.2%
Cc1cccc2cc(/C=N/NC(=O)c3ccccc3O)c(Cl)nc12	-7.8%	18.4µM*	u	5.4%
Cc1ccc(NC(=O)CCS(=O)(=O)c2ccc(Br)cc2)c(C)c1	-0.9%	-4.4%	1.7%	9.3%
Cc1ccc(S(=O)(=O)n2nc(OC(=O)c3c(-c4ccccc4Cl)noc3C)cc2N)cc1	-1.3%	18.4µM*	14.6µM*	1.0%
CC1C/C(=N/NC(=O)c2cccc(F)c2)c2ccc(O)cc2C1 (stereo unspecified)	-0.5%	22.4µM*	u	0.0%
CCOC(=O)CSc1nc2sc3c(c2c(=O)n1Cc1ccccc1)CC(C(C)C)OC3 (stereo unspecified)	0.4%	x	x	x
COc1nc(NCCc2ccc(OC)c(OC)c2)nc(OC)n1	1.3%	-1.4%	-5.6%	2.0%
COc1ccc(C(=O)CC(=O)C(=O)Nc2ccc([N+](=O)[O-])cc2C)cc1	-3.4%	u	u	x
SMILES	ClpP mod	DT40 TDP1 CPT	DT40 TDP1 no CPT	TDP1 block
O=C(Nc1nc2c(s1)CCCC2)c1ccc2ncsc2c1	-0.2%	16.4µM*	u	0.0%
CC1Cc2ccccc2N1S(=O)(=O)c1cccc(C(=O)Nc2cccnc2)c1 (stereo unspecified)	x	u	u	1.9%
Nc1nc2[nH]cc(CCc3ccc(C(=O)N[C@@H](CCC(=O)O)C(=O)O)cc3)c2c(=O)[nH]1	-12.4%	0.0473µM*	0.0299µM*	x
CCOC(=O)N1CCN(Cc2nc3cc(NC(=O)c4ccc(F)cc4)ccc3n2C(C)C)CC1	2.4%	0.92µM*	1.03µM*	1.6%
CCN(CC)c1ccc(C(=O)NCc2nc3cccnc3n2Cc2ccc(C)cc2)cc1	-11.6%	18.4µM*	14.6µM*	9.9%
Cc1ccc2c(c1)C(=O)C(=O)N2CCCOc1ccccc1C	0.9%	3.26µM*	2.91µM*	5.6%
Cc1cc(C)c2nc3nc(C)c(C)cc3c(N)c2c1	x	8.2µM*	6.51µM*	7.1%
CCC(=O)N(CCC(Cc1ccccc1)c1ccc2c(c1)OCO2)Cc1ccccc1F (stereo unspecified)	1.3%	7.31µM*	4.61µM*	3.2%
Cc1cccc(NC(=O)CN2C(=O)S/C(=C\c3cc(C)n(C)c3C)C2=O)c1	-0.8%	-22.3%	18.4µM*	8.2%
CCOCc1c(C(=O)N2CCN(CCOc3ccc(Cl)cc3)CC2)oc2ccccc12	x	u	14.6µM*	-0.8%
CCCCNC(=S)Nc1ccc(Oc2ccccc2)cc1	x	u	20.6µM*	2.7%
O=C(c1cnn(-c2nccc(-c3ccccc3F)n2)c1C1CC1)N1CCCCC1c1cccnc1 (stereo unspecified)	x	3.8%[9.04 µM]	20.6µM*	x
Cc1ccc(-c2nc3c4ccccc4ccn3c2CN2CCCCC2)cc1	3.4%	23.1µM*	23.1µM*	x
COc1cc(-c2cc(C(=O)Nc3c(Cl)cc(Cl)cc3Cl)c3ccccc3n2)cc(OC)c1OC	u	20.6µM*	18.4µM*	0.0%
CCOc1ccc(OCC)c(Nc2cc(C)nc3nc(-c4ccco4)nn23)c1	-12.6%	x	x	-3.8%
CN(C)C(=O)CNc1ccn2nc(-c3cccc(Cl)c3)cc2n1	4.6%	23.1µM*	18.4µM*	x
COCc1cc(S(=O)c2ccc(Cl)cc2)nc(C)n1 (stereo unspecified)	0.7%	4.61µM*	2.91µM*	5.4%
Cc1cccc(NC(=S)N(CCN2CCOCC2)Cc2cc3cc4c(cc3[nH]c2=O)OCO4)c1	x	-4.1%	u	-7.3%
Cc1ccc(NC(=O)c2ccc([N+](=O)[O-])o2)cc1C	x	25.9µM*	10.3µM*	7.2%
CC(=O)c1cccc(NC(=O)NNC(=O)CCC(=O)Nc2ccc(C)c(C)c2)c1	x	-2.7%	1.8%	0.0%
CC(C)N(C#N)c1nc(N2CCOCC2)nc(N2CCOCC2)n1	2.1%	20.6µM*	10.3µM*	1.0%
Cn1c(=O)c2c(nc3n2CC(O)CN3c2ccc(O)cc2)n(C)c1=O (stereo unspecified)	x	7.5%	5.0%	x
COc1ccc(-c2ccc3[nH]c4c(c3c2)CCN2C[C@@H]([C@H](C)OC(=O)Nc3cc(Cl)cc(Cl)c3)[C@@H](N(C)C(=O)Nc3cc(Cl)cc(Cl)c3)C[C@@H]42)cc1	-2.7%	u	u	x
CN1COc2ccc3ccccc3c2C1	x	-15.7%	-14.4%	0.0%
